In PubChem BioAssay AID1832 (Broad Institute, 2009) one finds activity score (negative = inhibition of binding) data, which are given here for 91 compounds.

Screen size: about 300,000 compounds; about 1,100 (0.37%) were called active. The sample as a whole holds a higher share of actives than the screen did. Values without a mark were called inactive.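 The calls were made as follows: active = inhibition past about -25% in most replicates, and total fluorescence under double the plate's negative control median (limit read from the data); inconclusive = replicates evenly split on the limit, or fluorescence at least double controls; inactive = too little inhibition in most replicates.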

The experiment deals with Zinc finger protein mex-5 (Caenorhabditis elegans) (UniProt Q9XUB2). As to the kind of experiment: MEX-5 zinc finger RNA-binding disruptors – biochemical, C. elegans, fluorescence polarization, MLPCN library, primary screen (AID 1832).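 Also: 0% = DMSO and -100% = 5 µM competing unlabeled TCR2 RNA.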 To be noted: MEX-5/FITC-TCR2 RNA binding, at 10 µM, stronger effect = lower value.
Sequence of Zinc finger protein mex-5 (Caenorhabditis elegans) (Q9XUB2 whole entry, looked up): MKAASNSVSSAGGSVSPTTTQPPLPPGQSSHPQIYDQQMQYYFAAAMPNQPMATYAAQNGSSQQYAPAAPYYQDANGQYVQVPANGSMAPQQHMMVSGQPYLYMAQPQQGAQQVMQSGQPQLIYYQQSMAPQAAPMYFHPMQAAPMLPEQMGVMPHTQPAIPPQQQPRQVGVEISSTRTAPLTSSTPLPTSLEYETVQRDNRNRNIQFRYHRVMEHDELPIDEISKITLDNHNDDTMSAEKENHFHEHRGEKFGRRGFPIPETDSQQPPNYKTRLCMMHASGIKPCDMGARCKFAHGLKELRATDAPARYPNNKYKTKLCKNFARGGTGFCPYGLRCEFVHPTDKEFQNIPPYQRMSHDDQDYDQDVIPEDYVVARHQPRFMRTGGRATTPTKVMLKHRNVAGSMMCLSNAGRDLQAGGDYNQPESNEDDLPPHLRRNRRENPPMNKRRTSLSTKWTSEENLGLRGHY
Consider `Cc1ccc(-c2cc(C(=O)NC3CCN(Cc4ccccc4)CC3)c3ccccc3n2)cc1`, for which the activity score (negative = inhibition of binding) is -2.28%.

With `C[C@@H](C(=O)Nc1ccc2ccccc2c1)[C@@H]1C[C@@]1(C)[C@@H](NC(=O)c1cccnc1)c1ccccc1`, the activity score (negative = inhibition of binding) is 2.99%. For `Cc1nn(C(C)C(=O)N2CCOCC2)c(=O)c2nn(-c3ccccc3)c(C)c12` (stereo unspecified), the activity score (negative = inhibition of binding) was -34.7% (active).

Turning to `Cn1c(Nc2ccccc2)cc(=O)n(C)c1=O`, the activity score (negative = inhibition of binding) was -3.14%.

With `CCC1=C(C(=O)OC)C(c2cc(OC)ccc2OC)C(C#N)=C(N)O1` (stereo unspecified), the activity score (negative = inhibition of binding) is -1.18%.

As for `Clc1cc(-c2ccc(/C=N/n3cnnc3)o2)ccc1Br`, the activity score (negative = inhibition of binding) is -34% (active).

Take `COc1ccc2c(C)c(CCC(=O)NC3CC3)c(=O)oc2c1C`: the activity score (negative = inhibition of binding) was -3.04%.

As to `Cn1ccc(=Nc2ccc(NC(=O)c3ccc(N=c4ccn(C)c5ccc([N+](=O)[O-])cc45)cc3)cc2)cc1`, the activity score (negative = inhibition of binding) is -46.8% (active).

With `CCOc1ccc(N=Cc2c(O)n(-c3cccc(C)n3)c(=O)c3ccccc23)cc1`, the activity score (negative = inhibition of binding) is -1.96%. Regarding `O=C(CCC(=O)NNc1nc2ccccc2c2nc(-c3ccccc3)nn12)NCCCN1CCCC1=O`, the activity score (negative = inhibition of binding) is 0.509%. For `O=C(Nc1cc2c3c(c1)C1CCCC1CN3CC1CCCC21)c1ccc([N+](=O)[O-])cc1` (stereo unspecified), the activity score (negative = inhibition of binding) is 0.805%. As to `O=C(O)CCn1cc(/C=C/C(=O)c2ccc(Cl)cc2)c(-c2cccc(Br)c2)n1`, the activity score (negative = inhibition of binding) was -3.47%. Turning to `Brc1cc(/C=N/n2cnnc2)oc1Br`, the activity score (negative = inhibition of binding) was 0.986%. Then `CCCCC1N2CC3([N+](=O)[O-])CN1CC([N+](=O)[O-])(C2)C3(C)C` (stereo unspecified), with -0.199%; and `Cc1ccnc(NC(=O)c2ccc(Cl)c([N+](=O)[O-])c2)c1`, with -0.216%. Then `NC(=O)c1oc2ccccc2c1NC(=O)Cc1ccccc1`, with -2.66%. Take `CCOCCCNC(=O)C(NC(=O)CNC(=O)c1ccccc1)c1ccc(OC)cc1` (stereo unspecified): the activity score (negative = inhibition of binding) is -1.36%. As for `NS(=O)(=O)c1ccc(NC(=O)/C=C/c2ccccc2Cl)cc1`, the activity score (negative = inhibition of binding) is -0.539%. Turning to `CN(C)c1ccc(NC(=S)N(CCc2ccccc2)C2CC(=O)N(c3c(Cl)cccc3Cl)C2=O)cc1` (stereo unspecified), the activity score (negative = inhibition of binding) is 0.224%. Then `O=C(C1=C(O)C(=O)N(Cc2ccccc2)C1c1cccnc1)c1ccco1` (stereo unspecified), with -1.21%; and `COC(=O)N/N=C/c1ccc(-c2ccc(Cl)c(Cl)c2)o1`, with 2.42%; and `COCCn1c(N)c(NCc2ccccc2)c(=O)[nH]c1=O`, with -67.9% (active). For `COc1ccc(Cn2c(-c3ccc(Cl)cc3)c[n+]3ccccc23)cc1` the value was 2.75%; for `S=c1[nH]nc2c3c4c(sc3ncn12)CCCC4`, 0.932%; for `Cc1ccc(C2NC(=S)NC3=C2N2CCC3CC2)cc1` (stereo unspecified), 0.478%. `O=C1c2ccccc2C(Nc2ccc3c(c2)OCCO3)N1Cc1ccco1` (stereo unspecified): the activity score (negative = inhibition of binding) is -1.03%. As for `COc1cccc(NC(=O)CS(=O)(=O)c2cn(CC(=O)N3CCOCC3)c3ccccc23)c1`, the activity score (negative = inhibition of binding) was -1.81%.

As for `COCCn1c(N)c(N(Cc2ccccc2)C(=O)C2CCCCC2)c(=O)[nH]c1=O`, the activity score (negative = inhibition of binding) was 1.74%. Take `Cc1cccc(N=Nc2c(O)[nH]c3ccc(F)cc23)c1`: the activity score (negative = inhibition of binding) was -37.8% (active). As for `Cc1cc(NC(=O)CCC(=O)N(Cc2ccccc2)C(C(=O)NC2CCCC2)c2ccc(C)o2)no1` (stereo unspecified), the activity score (negative = inhibition of binding) is -2.13%. As to `COc1cccc(NC(=O)CSc2nnc(-c3cccnc3)o2)c1`, the activity score (negative = inhibition of binding) is -0.46%.

For the compound `C=CCn1cc(Cl)cc(C(=O)Nc2ccccc2)c1=O`, the activity score (negative = inhibition of binding) was -0.689%.

Turning to `CCCCn1c(N)c(N(Cc2ccccc2OC)C(=O)COc2cc(C)ccc2Cl)c(=O)[nH]c1=O`, the activity score (negative = inhibition of binding) is -0.677%. On to `COC(=O)[C@H](Cc1ccccc1)NC(=O)Nc1ccc(OC)cc1`, for which the activity score (negative = inhibition of binding) is -2.47%. Turning to `CCN(CC(=O)Nc1ccc2c(c1)OCCO2)Cc1cc(=O)oc2cc(C)c(C)cc12`, the activity score (negative = inhibition of binding) is -1.63%. In the case of `O=C(C1=C(O)C(=O)N(c2ncccn2)C1c1cccs1)c1ccco1` (stereo unspecified), the activity score (negative = inhibition of binding) was -42.2% (active).

Take `CC(C)[C@H](NC(=O)N1c2ccccc2NC(=O)[C@@H]1C(C)C)C(=O)N[C@H](C(=O)O)c1ccccc1`: the activity score (negative = inhibition of binding) is 1.76%. Then `CCOC(=O)N1CCC(NC(=O)C(NS(=O)(=O)c2ccc3c(c2)CCN3C(=O)CC)C(C)C)CC1` (stereo unspecified), with -1.98%; and `O=C(Nc1cccc2c1N(C(=O)c1ccco1)CCC2)c1ccco1`, with -0.00473%; and `O=C(NCc1ccc2c(c1)OCO2)C(=O)NCC1OCCN1S(=O)(=O)c1ccc(F)cc1` (stereo unspecified), with -0.888%.

Take `Cc1nn(C)cc1N1C(=O)c2cccc3c(N)ccc(c23)C1=O`: the activity score (negative = inhibition of binding) is 1.83%.

Consider `COCCCNCC(=O)Nc1sc(C)c(C)c1C(=O)OC`, for which the activity score (negative = inhibition of binding) is 0.906%. `CCn1c(/C=C/c2ccc([N+](=O)[O-])o2)nc2ccccc2c1=O`: the activity score (negative = inhibition of binding) was -34.2% (active). As to `O=C(N/N=C/c1ccc([N+](=O)[O-])cc1)C(=O)N1CCCC1`, the activity score (negative = inhibition of binding) is -0.216%. For the compound `COC(C(=O)NCc1ccccc1C)c1ccccc1` (stereo unspecified), the activity score (negative = inhibition of binding) is -0.406%. Then `O=C1Nc2ccccc2/C1=C/c1ccnc2ccccc12`, with -0.239%; and `CCOCCCNC(=S)Nc1ccc2nc(N3CCN(CC)CC3)cc(C)c2c1`, with 2.27%. `CC(C)Cc1nnc(NC(=O)CCc2ccccc2)s1`: the activity score (negative = inhibition of binding) is -0.0404%.

As to `COc1ncnc2c1N=C1CC(C)(C)CC(N)=C1S2`, the activity score (negative = inhibition of binding) was -36.1% (active).

For `O=C(Nc1c2c(nn1-c1cccc(Cl)c1)CS(=O)(=O)C2)c1cccs1`, the activity score (negative = inhibition of binding) is -4.55%. Turning to `O=C(COC(=O)CCc1c[nH]c(=O)[nH]1)Nc1ccccc1Cl`, the activity score (negative = inhibition of binding) was -36.5% (active). On to `NS(=O)(=O)c1ccc(-c2ccc(/C=C3\SC(=O)NC3=O)o2)cc1`, for which the activity score (negative = inhibition of binding) was -76.4% (active).

For the compound `Cc1ccc(NC(=O)CSc2sc3c(O)cc(=O)[nH]c3c2C#N)cc1C`, the activity score (negative = inhibition of binding) is -1.19%. For the compound `CCOC(=O)C(Cc1ccccc1)NC(=O)CCC(=O)c1ccc(OC)cc1` (stereo unspecified), the activity score (negative = inhibition of binding) is -0.523%.

For `COc1ccc(CNC(=O)c2cc3c(=O)n4ccccc4nc3n(CC3CCCO3)c2=N)cc1` (stereo unspecified), the activity score (negative = inhibition of binding) was -4.96%. For the compound `COc1c(O)cc2oc(-c3ccc(O)c(O)c3)cc(=O)c2c1O`, the activity score (negative = inhibition of binding) was -34.4% (active). Consider `O=C(COC(=O)c1cccc(Cl)c1)Nc1ccc2[nH]c(=O)[nH]c2c1`, for which the activity score (negative = inhibition of binding) was 0.565%. As to `Cc1cccc(NC(=O)COC(=O)CCc2ccccc2)c1C`, the activity score (negative = inhibition of binding) is 0.968%. Consider `CCCCN(CC)CCCNC(=O)c1ccc(CSc2nc3ccncc3[nH]2)cc1`, for which the activity score (negative = inhibition of binding) was 1.01%. For the compound `COC(=O)c1ccc(NC(=O)c2cc3c(CO)cnc(C)c3oc2=Nc2cccc(C(N)=O)c2)cc1`, the activity score (negative = inhibition of binding) is -0.18%. Consider `COc1ccc(Nc2nc(-c3cccnc3)nc3ccccc23)cn1`, for which the activity score (negative = inhibition of binding) was -55.5% (active).

For the compound `Cc1ccc(O)c(CCc2ccccc2)n1`, the activity score (negative = inhibition of binding) was -3.03%. On to `CC(C)(C)OC(=O)N1CCC(C(=O)NNC(=O)c2ccc(Cl)cc2Cl)CC1`, for which the activity score (negative = inhibition of binding) is 0.105%. For `CC(OC(=O)c1ccc2noc(-c3ccccc3)c2c1)C(N)=O` (stereo unspecified) the value was -5.27%. For `COc1ccc(NC(=O)CN(C)C(=O)c2n[nH]c3ccccc23)cc1`, the activity score (negative = inhibition of binding) is -3.49%. For `CCCNC(=O)N1CCC(c2ccc3c(c2)OCO3)CC1`, the activity score (negative = inhibition of binding) is 2.15%. `CCOC(=O)COc1cc(O)c2c(=O)cc(-c3ccccc3)oc2c1`: the activity score (negative = inhibition of binding) was 0.422%.

Regarding `NC(=O)Cc1ccc2sc(-c3ccccc3)nc2c1`, the activity score (negative = inhibition of binding) was -1.64%. For the compound `COc1cccc(-c2nc(CS(=O)CC(=O)NCc3ccc(F)cc3)c(C)o2)c1` (stereo unspecified), the activity score (negative = inhibition of binding) is 0.156%. On to `O=C(COC(=O)c1ccc(F)cc1F)Nc1ncccn1`, for which the activity score (negative = inhibition of binding) is -8.66%.

In the case of `Cc1cc([N+](=O)[O-])ccc1NC(=O)c1ccc(NC(=O)C(C)C)cc1`, the activity score (negative = inhibition of binding) is 0.662%.

`COCCN1C=C2C(=O)C(C)(OC(=O)C3CCCC3)C(=O)C=C2C=C1c1ccsc1` (stereo unspecified): the activity score (negative = inhibition of binding) was -2.5%.

`Cc1nonc1C1CCCN1Cc1nc(-c2ccc(F)cc2F)oc1C` (stereo unspecified): the activity score (negative = inhibition of binding) was -2.15%. In the case of `Cc1cc2oc3ccc(NCCC4CCCN4C)cc3c(=O)c2cc1C` (stereo unspecified), the activity score (negative = inhibition of binding) was -10.1%.

With `CC1(C)CC(=O)C=C(Nc2ccccc2)C1`, the activity score (negative = inhibition of binding) was 1.36%. As to `O=C(N/N=C\c1ccc(-c2ccc(Cl)c(Cl)c2)o1)C(=O)N1CCCC1`, the activity score (negative = inhibition of binding) is -55.2% (active). Consider `Cc1ccc(-c2nn(-c3ccccc3)cc2/C=C2\SC(=S)N(CCCCCC(=O)O)C2=O)o1`, for which the activity score (negative = inhibition of binding) is -7.25%. As to `CCCCCCn1c(CN2CCCC(C)C2)nc2c1c(=O)n(C)c(=O)n2C` (stereo unspecified), the activity score (negative = inhibition of binding) is -0.485%. As for `COc1ccc(NS(=O)(=O)c2cccc3nsnc23)cc1Cl`, the activity score (negative = inhibition of binding) is 1.95%. Regarding `Cc1ccc(C)n1C(Cc1ccccc1)C(=O)O` (stereo unspecified), the activity score (negative = inhibition of binding) is -27.1% (active). Then `COc1ccc(NC(=O)CCn2ccnc2)c(OC)c1`, with -0.322%. For the compound `NS(=O)(=O)c1ccc(N=Nc2c(O)[nH]c3ccc(Br)cc23)cc1`, the activity score (negative = inhibition of binding) was -2.29%. As for `COc1cccc(NC(=O)C(=O)c2cn(CC(=O)N3CCOCC3)c3ccccc23)c1`, the activity score (negative = inhibition of binding) was -27.9% (active). Then `CCN1C(=NCC(C)C)N[C@@H](CCc2ccccc2)[C@H](C(=O)NCC(C)C)[C@H]1C`, with 0.663%. Regarding `C=CCOc1ccc(/C=C2/C(=O)ON=C2C)cc1OCC`, the activity score (negative = inhibition of binding) was -10.9%. Then `COC(=O)c1ccc(COc2ccc(/C=C/C(=O)c3ccc(OC)c(CSCC(=O)O)c3)cc2OC)cc1`, with -5.72%; and `CCSCc1nc(N)nc(NCCc2ccccc2)n1`, with -1.2%.

With `O=C(Cn1nc(C(=O)O)c2ccccc2c1=O)Nc1ccc(F)cc1`, the activity score (negative = inhibition of binding) is -2.04%. As to `O=C(Nc1ccc(C(=O)N2CCCCC2)cc1)c1cccc([N+](=O)[O-])c1`, the activity score (negative = inhibition of binding) is 1.72%. In the case of `Oc1c(Cl)cc(Cl)c(Cl)c1Cc1c(O)c(Cl)cc(Cl)c1Cl`, the activity score (negative = inhibition of binding) is -82.9% (active). For `COc1ccc(CC(=O)NCc2nnc(SCC(=O)Nc3ncc(C)s3)n2C)cc1` the value was 0.258%.
